# PubChem BioAssay (Tox21)
# Records with an inconclusive call do not appear. The source made the active and inactive calls. The call rests on the fitted dose curve; in most records, active means well fitted cell-killing curve with a large enough effect in the repeat runs; inconclusive means weak or mixed curves, or effect the other way; inactive means flat fitted curve, though single readings scatter.
# Assay: cAMP Responsive Elements (CRE) small molecule agonists, cell-based qHTS assay: qHTS cell viability counter screen (AID 2060914); further: nearly all actives have a fitted effect of over 50% in size
# Details: CRE-bla HEK293T viability, CellTiter-Glo luminescence, 5 h; series mostly up to 92.4 µM; activity change, negative = cytotoxicity: at the top concentration
# How it was run: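 Cytotoxicity was measured as ATP luminescence (CellTiter-Glo, 30 min at room temperature) in the same wells as the CRE-bla FRET read-out. HEK293T CRE-bla cells had 3 h compound exposure at 37C/5% CO2.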
# On the % scale 0 is the no-effect control and ±100 the full control effect.
SMILES,"activity change, negative = cytotoxicity",Potency
COS(=O)(=O)OC,10.2% (inactive),
COC(=O)c1c(C(F)F)nc(C(F)(F)F)c(C2=NCCS2)c1CC(C)C,-12% (inactive),
CCC(C)(NC(=O)c1cc(Cl)c(C)c(Cl)c1)C(=O)CCl (stereo not given),-29.7% (inactive),
O=C(O)CCl,,inactive
N#Cc1cc(I)c(O)c(I)c1,5.68% (inactive),
COc1cccc2c1cc([N+](=O)[O-])c1c(C(=O)O)cc3c(c12)OCO3,13.5% (inactive),
CCCSP(=S)(OCC)Oc1ccc(Cl)cc1Cl (stereo not given),-11.7% (inactive),
CCCCC(CC)COC(=O)c1c(Br)c(Br)c(Br)c(Br)c1C(=O)OCC(CC)CCCC (stereo not given),8.32% [at 42.5 µM] (inactive),
CC(C)N(C(=O)SC/C(Cl)=C/Cl)C(C)C,-6% (inactive),
CC(C)OC(=O)C(O)(c1ccc(Cl)cc1)c1ccc(Cl)cc1,-26.5% (inactive),
CCCCN(CC)c1c([N+](=O)[O-])cc(C(F)(F)F)cc1[N+](=O)[O-],,inactive
Cn1c(-c2ccccc2)cc(-c2ccccc2)[n+]1C,,inactive
C=CC(=O)OCC(CC)(COC(=O)C=C)COC(=O)C=C,14.5% (inactive),
CCC1(CC)C(=O)N=C(O)NC1=O,0.397% (inactive),
N#CC(C#N)=NNc1cccc(Cl)c1,-12.9% (inactive),
CCC(COC(=O)c1cc(OC)c(OC)c(OC)c1)(c1ccccc1)N(C)C (stereo not given),-14% [at 42.5 µM] (inactive),
O=C(O)COc1ccc(Cl)cc1Cl,,inactive
COc1ccc(OC)c(CC(C)N)c1 (stereo not given),-2.95% (inactive),
CC(C)COP(=O)(OCC(C)C)OCC(C)C,-3.66% (inactive),
CN(N=O)C(N)=O,-1.35% (inactive),

SMILES,"activity change, negative = cytotoxicity",Potency
CO/N=C(/C1=NOCCO1)c1ccccc1Oc1ncnc(Oc2ccccc2Cl)c1F,-16.5% (inactive),
CC(C)(C#N)C(C)(C)C#N,11.3% (inactive),
CCCCCCCCn1cc[n+](C)c1,-16.3% (inactive),
[P]#[In],-5.36% (inactive),
CN1C(=O)CCS(=O)(=O)C1c1ccc(Cl)cc1 (stereo not given),,inactive
CCC(C)c1cccc(C(C)CC)c1O (stereo not given),-10.1% (inactive),
O=Cc1ccco1,,inactive
CCN,1.08% (inactive),
O=C(Nc1ccccc1)Nc1ccnc(Cl)c1,-14.5% (inactive),
Cc1ccc(OP(=O)(Oc2ccccc2)Oc2ccccc2)cc1,0.907% (inactive),
Nc1ccc(-c2ccc(N)cc2)cc1,,inactive
CCC[CH2][Sn]([CH2]CCC)([O]C(C)=O)[O]C(C)=O,1.35% (inactive),
NC(=S)Nc1ccccc1,8.38% (inactive),
[O-][Cl+]O,0.106% (inactive),
Cc1nnc(-c2ccccc2)c(=O)n1N,1.53% (inactive),
CNP(=O)(OC)Oc1ccc(C(C)(C)C)cc1Cl (stereo not given),-0.321% (inactive),
N#Cc1c(-c2ccc(Cl)cc2)[nH]c(C(F)(F)F)c1Br,1.18% (inactive),
CC(C)CCCCCCCOP(=O)(Oc1ccccc1)Oc1ccccc1,2.07% (inactive),
CC(O)CCl (stereo not given),9.05% (inactive),
CC(C)=CCN1CC[C@@]2(C)c3cc(O)ccc3C[C@@H]1[C@@H]2C,0.368% (inactive),
